Experimental data: publication PMC4336329 (PLoS ONE, 2015)
Out of some 310,000 compounds screened, about 14,000 (4.5%) showed an effect of 50% or more. The effect is printed as a negative number. For the sample, strong results were picked, then their nearest neighbours and some compounds at random.

The compounds below were run against human ether-à-go-go-related gene (hERG) potassium channel (human, UniProt Q12809) (assay: primary screen, population patch clamp on CHO cells stably expressing hERG; higher = less effect of the substance).
human ether-à-go-go-related gene (hERG) potassium channel, sequence (Q12809 whole entry, looked up): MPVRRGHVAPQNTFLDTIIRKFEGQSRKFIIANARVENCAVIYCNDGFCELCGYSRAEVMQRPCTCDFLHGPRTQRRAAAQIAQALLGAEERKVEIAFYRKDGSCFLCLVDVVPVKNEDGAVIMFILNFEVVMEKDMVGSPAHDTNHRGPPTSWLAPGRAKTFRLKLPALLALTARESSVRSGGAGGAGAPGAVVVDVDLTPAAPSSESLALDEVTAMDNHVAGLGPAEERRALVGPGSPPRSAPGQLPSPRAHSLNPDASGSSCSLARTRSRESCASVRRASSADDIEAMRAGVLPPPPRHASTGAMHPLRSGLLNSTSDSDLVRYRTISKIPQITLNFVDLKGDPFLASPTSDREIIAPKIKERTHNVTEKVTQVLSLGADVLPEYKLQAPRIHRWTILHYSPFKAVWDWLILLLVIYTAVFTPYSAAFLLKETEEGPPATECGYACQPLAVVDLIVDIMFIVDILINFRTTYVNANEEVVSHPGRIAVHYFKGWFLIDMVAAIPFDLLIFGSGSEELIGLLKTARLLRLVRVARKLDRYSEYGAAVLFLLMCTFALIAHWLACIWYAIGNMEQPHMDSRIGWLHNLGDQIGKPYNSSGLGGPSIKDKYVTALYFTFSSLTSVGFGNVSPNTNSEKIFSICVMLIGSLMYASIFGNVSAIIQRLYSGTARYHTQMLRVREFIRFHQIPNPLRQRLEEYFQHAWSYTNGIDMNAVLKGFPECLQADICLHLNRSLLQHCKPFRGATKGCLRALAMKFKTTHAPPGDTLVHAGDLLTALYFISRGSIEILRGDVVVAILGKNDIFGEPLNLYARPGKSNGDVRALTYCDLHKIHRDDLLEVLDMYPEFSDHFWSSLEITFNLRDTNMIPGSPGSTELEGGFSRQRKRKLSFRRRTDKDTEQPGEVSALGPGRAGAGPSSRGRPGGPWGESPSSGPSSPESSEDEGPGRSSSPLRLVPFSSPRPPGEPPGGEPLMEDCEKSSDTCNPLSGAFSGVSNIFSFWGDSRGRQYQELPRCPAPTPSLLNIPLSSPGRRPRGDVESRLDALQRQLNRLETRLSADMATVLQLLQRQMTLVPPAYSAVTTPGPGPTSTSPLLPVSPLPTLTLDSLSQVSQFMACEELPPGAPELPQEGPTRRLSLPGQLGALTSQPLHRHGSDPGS
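Note: peak tail current of the secondary pulse compared with the same well before compound.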

Point of comparison: `Cc1cccc(N(C(=O)c2csnn2)C(C(=O)NCc2ccccc2)c2ccc(C)o2)c1` (stereo not drawn), “hERG current change (%, negative = inhibition) at 10uM” value -54.6%. Against it:
- CC1C(C#N)=C(N)OC2=C1C(=O)CC(C)(C)C2 (stereo not drawn) — higher, 9.35%
- Cc1ccc(/C=N/NC(=O)NN(C)c2ncc(C(F)(F)F)cc2Cl)cc1 — higher, -3.09%
- CCOc1cc(/C=N/NC(=O)NN(C)c2ncc(C(F)(F)F)cc2Cl)ccc1O — higher, -54.3%
- CCOc1cc(/C=N/NC(=O)N/N=C/c2ccc(O)c(OCC)c2)ccc1O — higher, -10.1%
- CC1=C(C(=O)OCC2CCCO2)C(c2ccc(Cl)c(Cl)c2)NC(=O)N1 (stereo not drawn) — higher, 11.4%
- CCN1C(=NCCOC)N[C@@H](CCc2ccccc2)[C@H](C(=O)OC)[C@H]1C — higher, -1.21%
- CCN1C(=NCc2ccc(OC)cc2)N[C@@H](CCc2ccccc2)[C@H](C(=O)NCc2ccc(OC)cc2)[C@H]1C — lower, -65.4%
- CCN1C(=NCC(C)C)N[C@@H](CCc2ccccc2)[C@H](C(=O)NCC(C)C)[C@H]1C — higher, -16.2%
- Cc1cc(/C=N/NC(N)=O)c(C)n1-c1ccc(F)cc1 — higher, -2.06%
- O=C(NCc1ccc(F)cc1)C(c1ccc(F)cc1)N(C(=O)c1csnn1)C1CC1 (stereo not drawn) — higher, 9.3%
- Cc1cccc(N(C(=O)c2csnn2)C(C(=O)NCc2ccccc2)c2cccs2)c1 (stereo not drawn) — higher, -9.49%
- Cc1ccc(C(C(=O)NC2CCCC2)N(C(=O)c2csnn2)C2CCCC2)o1 (stereo not drawn) — higher, -4.91%
- Cc1ccc(C(C(=O)NC2CCCCC2)N(C(=O)c2csnn2)C2CC2)o1 (stereo not drawn) — lower, -57.6%
- Cc1ccc(C(C(=O)NCc2ccc(F)cc2)N(C(=O)c2csnn2)C2CC2)o1 (stereo not drawn) — lower, -56.7%
- Cc1ccc(C(C(=O)NCc2ccc(F)cc2)N(C(=O)c2csnn2)C2CC2)cc1 (stereo not drawn) — higher, -19.3%
- Cc1ccc(C(C(=O)NC2CCCCC2)N(C(=O)c2csnn2)C2CCCC2)o1 (stereo not drawn) — higher, -7.71%
- Cc1ccc(C(C(=O)NCc2ccccc2)N(C(=O)c2csnn2)c2cccc3ccccc23)o1 (stereo not drawn) — higher, -13.2%
- O=[N+]([O-])c1cc2c(cc1Br)CCN2 — higher, 11.2%
- O=C(O/N=C1\CCCc2ccccc21)C1CC1 — higher, 14.4%
- O=C(O)CCCC(=O)Nc1ccc(Oc2cccc(C(F)(F)F)c2)nc1 — higher, 19.4%
- CCC(C(=O)NCCc1ccccc1OC)n1nc(C)c2c(C)n(-c3ccccc3)nc2c1=O (stereo not drawn) — higher, -30%
- O=C(COC(=O)c1cc(NS(=O)(=O)c2cccs2)ccc1O)Nc1ccc(F)c(F)c1F — higher, 4.87%
- CCC(=O)Nc1cccc(NC(=S)NC(=O)c2cccs2)c1 — higher, 3.59%
- O=C(NC(=S)Nc1cccc(-c2ccc(CO)o2)c1)c1cccs1 — higher, 23.7%
- CC(C)(O)c1ccc2c(c1)CCC1C(C)(C(=O)O)CCCC21C (stereo not drawn) — higher, 4.17%
- CCOC(=O)Cc1cc(=O)n2[nH]cc(-c3cccc(Br)c3)c2n1 — higher, 35.6%
- CC(=O)N1CCc2cc(S(=O)(=O)NC(C(=O)Nc3nc(C)cs3)C(C)C)ccc21 (stereo not drawn) — higher, 8.38%
- CCN1C(=O)C2C(c3ccc(O)c(OC)c3)NC(C)(C(=O)OC)C2C1=O (stereo not drawn) — higher, 12.1%
- COc1cc(=O)[nH]c(SCc2c(F)c(F)c(F)c(F)c2F)n1 — higher, 0.443%
- CC(=O)N(CC(=O)O)c1ccccc1C(=O)O — higher, 12%
- O=C1/C(=C2\C(=O)N(Cc3ccc(F)cc3)c3ccccc32)SC(=S)N1CCS(=O)(=O)O — higher, 4.31%
- O=C(CN1C(=O)/C(=C2\SC(=S)N(CCS(=O)(=O)O)C2=O)c2ccccc21)Nc1cccc(Br)c1 — lower, -73.1%
- Cc1cccc(NC(=O)CN2C(=O)/C(=C3\SC(=S)N(CC4CCCO4)C3=O)c3ccccc32)c1 (stereo not drawn) — higher, 12.9%
- COc1ccccc1CCNC(=O)C1CCC(=O)N(C2CCCCCC2)C1 (stereo not drawn) — higher, -7.62%
- Cc1ccc(-c2nnc3sc(-c4ccncc4)nn23)cc1 — higher, -41.4%
- Cc1cn2c(-c3ccncc3)nnc2s1 — higher, 7.96%
- N#Cc1cc2sc3nnc(-c4ccncc4)n3c2cc1C#N — higher, -54%
- COCCCNC(=O)c1ccc(Cn2c(=O)c3ccccc3n(CC(=O)NCc3ccco3)c2=O)cc1 — higher, 6.71%
- COc1cccc2sc(=NC(=O)CCS(=O)(=O)c3ccc(C)cc3)n(C)c12 — higher, 8.32%
- COc1cccc2sc(=NC(=O)CS(=O)(=O)c3ccc(F)cc3)n(C)c12 — higher, -0.213%
- COc1cccc2sc(=NC(=O)CS(=O)(=O)c3ccc(Cl)cc3)n(C)c12 — lower, -60.8%
- Cc1ccccc1OCC(=O)NN1C(=O)C2C3C=CC(O3)C2C1=O (stereo not drawn) — higher, 12.3%
- COCCc1nnc(NC(=O)Cc2ccccc2)s1 — higher, 4.67%
- C#Cc1ccc([C@@H]2C=C(C(=O)NCc3ccccc3)O[C@H](OCc3ccc(CO)cc3)C2)cc1 — higher, 6.15%
- O=C(NCCC(=O)N(Cc1ccco1)Cc1cccs1)c1ccccc1Cl — higher, -16.5%
- O=C(c1cc2ccccc2oc1=O)N(Cc1ccco1)Cc1cccs1 — lower, -58.3%
- COc1ccccc1C(=O)NCCC(=O)N(Cc1ccco1)Cc1cccs1 — higher, -21.3%
- O=C(c1cc2ccccc2oc1=O)N(Cc1cccs1)Cc1cccs1 — higher, -14.4%
- O=C(c1cc2ccccc2o1)N(Cc1ccco1)Cc1cccs1 — higher, -35.4%
- O=C(NCc1ccc2c(c1)OCO2)c1cc2ccccc2oc1=O — higher, 12%
- O=C(c1cc2ccccc2oc1=O)N(Cc1ccc2c(c1)OCO2)Cc1ccco1 — lower, -59.3%
- O=C(NCCC(=O)N(Cc1ccco1)Cc1cccs1)c1ccc(Br)cc1 — lower, -58.7%
- O=C(c1cc2ccccc2oc1=O)N(Cc1ccco1)CC1CCCO1 (stereo not drawn) — higher, 6.96%
